Experimental data as given in paper PMC13494018.

molecular target: VTCN1, Q7Z7D3
Sequence (Q7Z7D3 whole entry): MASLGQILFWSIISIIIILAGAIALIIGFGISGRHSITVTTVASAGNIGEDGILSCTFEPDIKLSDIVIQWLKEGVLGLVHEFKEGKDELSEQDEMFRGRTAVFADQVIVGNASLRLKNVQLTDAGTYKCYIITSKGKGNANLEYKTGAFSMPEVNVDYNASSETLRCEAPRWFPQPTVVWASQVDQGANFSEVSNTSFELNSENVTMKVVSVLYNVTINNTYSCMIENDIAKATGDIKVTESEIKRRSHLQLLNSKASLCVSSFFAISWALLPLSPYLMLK

Binder	binding in a display sort
design_607_777643b9-bd23-49d1-80ae-2b1434974efa_1272_dldesign_0_cycle1_af2pred (protein) EEAFKEAGEKALEYAEKVLKLAKKEPEVLEKAEKGLELLKKGIETGDKDLLVKARSYFLQVASYASPEVAEVAEKAAEYIDEAYILLS	not found (inactive)
design_607_777643b9-bd23-49d1-80ae-2b1434974efa_1377_dldesign_0_cycle1_af2pred (protein) AEVAALVKKASEAMGEARFNANAAEKIPEEAEEYAKKAEEAIKAFRDALAQIRALAAEASPETLAAADRAEARLKELEKKVKEALKK	not found (inactive)
design_607_777643b9-bd23-49d1-80ae-2b1434974efa_1383_dldesign_0_cycle1_af2pred (protein) DGEEFLKKLKERGELIKKKYPVAAEEITKITDEAVKVAQKGIEDPEKFEEYKKEATDLLHKAREIGAEKEVEAKL	not found (inactive)
design_607_777643b9-bd23-49d1-80ae-2b1434974efa_1448_dldesign_0_cycle1_af2pred (protein) AAAEEARKAAITAAADTLAEADGDVYLAANELAKKVGPEAGKAILEKAKAARKEALAAIKEDPAAGAALAKRKGEEILKEAKELIEKA	not found (inactive)
design_607_777643b9-bd23-49d1-80ae-2b1434974efa_1467_dldesign_0_cycle1_af2pred (protein) AEERAKKVIKEAEELRKEAIALAEKYKENPEVRKLAVEAAHYALLAISAAKAGVKFLPYAEEYLKKAKELYEKGKALAEALEKEKEEK	not found (inactive)
design_607_777643b9-bd23-49d1-80ae-2b1434974efa_1562_dldesign_0_cycle1_af2pred (protein) GKELLEKIKKLSEEAVFATADDPEKGKEKLEEAKKLVKEAEKLPEAPKAKEALEKAEKVSKSIIEDIEKAK	not found (inactive)
design_607_777643b9-bd23-49d1-80ae-2b1434974efa_1601_dldesign_0_cycle1_af2pred (protein) ASEEVKKQAEASSAAYREAKKVAKYVKANAADPKAAEIAKKANALIEEAMTGDAETAEKKTKEIAKLAKE	not found (inactive)
design_607_777643b9-bd23-49d1-80ae-2b1434974efa_1637_dldesign_0_cycle1_af2pred (protein) MEKDEALVERAFEAGGELFEKYPEGSKIASAMIRAATIARKDPEAGLEYLRERGLELGEEVAEEATERFRKILEEL	not found (inactive)
design_607_777643b9-bd23-49d1-80ae-2b1434974efa_1681_dldesign_0_cycle1_af2pred (protein) HMTPEQIAAAKATAAAAAALAANAATTTQAQITAVMDAAAAAMPEFADTFATLRATMLANYADKAGVAKGLAAVARMLAASAKAAE	not found (inactive)
design_607_777643b9-bd23-49d1-80ae-2b1434974efa_1699_dldesign_0_cycle1_af2pred (protein) SEKVEEVAKKEAEKIKEVAKKYGIEEEGKKAVERLKKKAEEAKKWKKPEIGAESVKTYGEGALKSVEILGKKKAA	not found (inactive)
design_607_777643b9-bd23-49d1-80ae-2b1434974efa_1839_dldesign_0_cycle1_af2pred (protein) GMEAGKKALAEADKAGAAAIAAAKAGDVKAASAAAGEAYFYLAEAYVEFGPEADEEIKAKRQALLDALKKATAEAAA	not found (inactive)
design_607_777643b9-bd23-49d1-80ae-2b1434974efa_1871_dldesign_0_cycle1_af2pred (protein) DMKEEAKKVAKEAKEVAKKVYELDPAKGSELSAKIHEAEALVKHPKFAEEGLKELKETLKKAKELLKKLE	not found (inactive)
design_607_777643b9-bd23-49d1-80ae-2b1434974efa_1902_dldesign_0_cycle1_af2pred (protein) DVEKVAKEAIEKLEEYGKRVPELAPEAKKAIERVKRRKEEGEKNPKFAPASIEAIKDTAENLKKKAEKLEKA	not found (inactive)
design_607_777643b9-bd23-49d1-80ae-2b1434974efa_1959_dldesign_0_cycle1_af2pred (protein) MEKAEEYLEEAKKALEKAEEYIAKAAADPANRAAYAAKAAQYAQEARILADGLELVDPSMKPEAEELRERARELIKKLAAVL	not found (inactive)
design_607_777643b9-bd23-49d1-80ae-2b1434974efa_1961_dldesign_0_cycle1_af2pred (protein) SEEEAKKKAEKAAEEAKKLAKEGAKFPEKAEELTEKAKEIAKELAKAGFPKLGSEAAAAAHEAQAEANLKKR	not found (inactive)
design_607_777643b9-bd23-49d1-80ae-2b1434974efa_1990_dldesign_0_cycle1_af2pred (protein) MKEIIKLESESLRKLVRVAREVAEADPSLKPLAEEAILAAADNPEEGAKKVEELAKASLKVEGGEEYAKKLKEVAEKLKEVEEIYK	not found (inactive)
design_607_777643b9-bd23-49d1-80ae-2b1434974efa_1995_dldesign_0_cycle1_af2pred (protein) EKEKELKEEVKEAGKRAEERVSRRAAKATNQQQKEATKALADNAIASIRKLAEEKGKETGKEEEFKKLAEEAEKKISAIVEAV	not found (inactive)
design_607_777643b9-bd23-49d1-80ae-2b1434974efa_2023_dldesign_0_cycle1_af2pred (protein) SAEAAAVKAEVDALTAAAVAATPEEAAKLGSQAAALAYEAAAEYASLSAREKDPEKAAEYKALADALREAARAARDRVAAAIAAKLA	not found (inactive)
design_607_777643b9-bd23-49d1-80ae-2b1434974efa_2143_dldesign_0_cycle1_af2pred (protein) GMEEEEKRREELKKKAEELIKKAHEAYENSAEASVTNKEAAEIYREAAKLYKKAAEAYRSGEKVEEGEKYEEEAKAKEKEAKALLEK	not found (inactive)
